Bioassay records: PubChem, several laboratories
TIM10 inh: growth inhibitors of TIM10 yeast strain; inhibition, % at 10 µM; 330,000 tested, 1.4% active; S. cerevisiae TIM10 strain growth, BacTiter-Glo luminescence, 24 h;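 active = inhibition of 40% or more at the single tested concentration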;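 also: wild-type TIM10 isogenic control strain grown at permissive 25 °C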
tim10-1 inh: tim10-1 yeast growth inhibition. 330,000 tested, 2.2% active. inhibition, % at 20 µM. S. cerevisiae tim10-1 ts strain growth, BacTiter-Glo, 24 h;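 active = inhibition of at least 40%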;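 also: mutant grown at 25 °C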
Yeast superoxide: lowers age-related superoxide in aged yeast cells; S. cerevisiae aged cells, superoxide DHE fluorescence; hits give low values; superoxide response (% of plate mean), % at 10 µM; 330,000 tested, 0.18% active; AID 2690;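 active = superoxide response under a set limit, about three screen SD below normal, cut at about 65% in these data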;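 also: yeast aged for seven days with compound at 30 °C before DHE staining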
tim23-1 inh: tim23-1 yeast growth inhibition; S. cerevisiae tim23-1 growth, BacTiter-Glo luminescence, 24 h; inhibition, % at 20 µM; 330,000 tested, 1.3% active;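 active = growth inhibition of the mutant yeast at or above 50%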;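 also: temperature-sensitive mutant grown at 25 °C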
NLRP3 yeast inh: NALP3 inhibition in yeast; inhibition, % at 10 µM; Yeast reconstituted NLRP3/ASC/caspase-1, beta-gal luminescence, 24 h; 330,000 tested, 0.39% active;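 active = inhibition of 50% or more; inactive = inhibition below 50%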
tim10-1 conf: confirmation of tim10-1 mutant yeast growth inhibitors; 7,400 tested, 56% active; inhibition, % at 20 µM; shares compounds with tim10-1 inh; S. cerevisiae tim10-1 ts strain growth, BacTiter-Glo, 24 h; AID 463213;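 active = inhibition of yeast growth at or above a set limit in either of two repeat tests at 20 µM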;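 also: tim10-1 mutant grown at permissive 25 °C to find synthetic lethal compounds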
Of the large screens only hits and unclear results are named; the others gave an inactive call (follow-up assays come after a bar, where shown). In the library only some 3.8% were active in any assay of this set; here they are far more common.

CCCCOc1cccc(-c2cc(C(=O)NNC(=S)NCC)c3ccccc3n2)c1	tim10-1 inh 41 | tim10-1 conf 37
COCC(=O)N1CCC(Oc2ccc(C(=O)NC(C)c3nccs3)cc2)CC1 (stereo unspecified)	none
O=[N+]([O-])c1cccc(-c2nn(-c3ccccc3)cc2CO)c1	tim10-1 inh 40 | tim10-1 conf 41
CCOC(=O)c1sc(-c2ccc(OC)cc2)cc1N	none
CCCC(=O)Nc1sc2c(c1C(=O)Nc1ccccn1)CCCC2	tim10-1 inh 45 | tim10-1 conf inactive
O=C(N/N=C/c1cccc(OC(=O)N2CCOCC2)c1)c1cccs1	none
CCN(CCN(C)C)C(=O)C1CCN(S(=O)(=O)c2c(C)noc2/C=C/c2ccccc2F)CC1	none
Cc1csc2c(N3CCN(C(=O)NC(C)(C)C)CC3)ncnc12	none
Fc1ccc(-c2nn3c(C4COc5ccccc5O4)nnc3s2)cc1 (stereo unspecified)	tim10-1 inh 47.5 | tim10-1 conf 43.2
COc1cc(/C=N/NC(=O)c2nnn(-c3nonc3N)c2C(C)C)ccc1OCc1ccc(F)cc1	tim10-1 inh 43 | tim10-1 conf inactive
Cc1ccc(-c2nc3ccccn3c2NCc2ccc3c(c2)OCO3)cc1	tim10-1 inh 47 | tim10-1 conf inactive
NNc1nc2sc3c(c2c(=O)n1Cc1ccccc1)CCC3	tim10-1 inh 54 | tim10-1 conf inactive
Cc1ccc(/C=C2/SC(=S)N(C3CCCCC3)C2=O)o1	none
COc1ccc(N2CCN(C(=O)COC(=O)CCOc3ccccc3C)CC2)cc1	tim10-1 inh 43 | tim10-1 conf inactive
Cc1ccc(C)c(C(=O)OCC(=O)N(C)c2ccccc2)c1	tim10-1 inh 56 | tim10-1 conf 44
S=c1[nH]nc(-c2cccs2)n1/N=C/c1cn(-c2ccccc2)nc1-c1ccccc1	none
COc1cc2ccccc2cc1C(=O)N(CCN(C)C)c1nc2c(OC)ccc(OC)c2s1	tim10-1 inh 46 | tim10-1 conf inactive
CC(=O)C1=C(c2ccccc2)OC(N)=C(C#N)C1c1ccccc1C (stereo unspecified)	tim10-1 inh 45 | tim10-1 conf inactive
CCN(CC)S(=O)(=O)c1ccc(O)c(C(=O)OCC(=O)NC23CC4CC(CC(C4)C2)C3)c1	none
Cc1ccc(NC(=O)COC(=O)CCc2ccccc2)cc1S(=O)(=O)N1CCOCC1	none
O=C(COC(=O)c1ccccc1O)NC(=O)NCc1ccccc1	none (no result: Yeast superoxide)
CCOC(=O)C1CCCN(C(=O)c2ccc3oc(CCc4ccccc4)nc3c2)C1 (stereo unspecified)	tim10-1 inh 42 | tim10-1 conf inactive
Cc1ccc(C(=O)Cn2c(NCCO)nc3ccccc32)cc1	none
Cc1cc(C)c(/C=C(\C#N)C(N)=S)c(C)c1	tim10-1 inh 41 | tim10-1 conf inactive
Cc1ccccc1NC(=O)c1ccc(F)c(S(=O)(=O)N2CCN(c3ccccn3)CC2)c1	tim10-1 inh 41.4 | tim10-1 conf 38.6
Nc1nonc1C(=O)NCCNS(=O)(=O)c1ccc(Br)cc1	none
Cc1ccc(C(=O)O/N=C(\N)c2ccc(Br)cc2)cc1	none
CC(C)C(OC(=O)c1cc2sccc2n1C)C(=O)NCC1CCCO1 (stereo unspecified)	none
Cc1nc2c3cc(F)ccc3n(Cc3ccccc3F)c2s1	tim10-1 inh 41.7 | tim10-1 conf inactive
O=[N+]([O-])c1cccc(/C=C/c2ccc3cccc(O)c3n2)c1	none
COc1cc(/C=C2\SC(=O)NC2=O)ccc1Oc1ccc([N+](=O)[O-])cc1[N+](=O)[O-]	none
Cc1cc(Nc2nc(Cl)c(Cl)cc2Cl)n(-c2ccccc2)n1	tim10-1 inh 45 | tim10-1 conf 34
Cn1cc(C(C[N+](=O)[O-])c2ccccc2)c2ccccc21 (stereo unspecified)	tim10-1 inh 40 | tim10-1 conf 49
O=C(N/N=C1\CCCc2ccccc21)c1ccc([N+](=O)[O-])cc1	tim10-1 inh 46 | tim10-1 conf inactive
S=C(NCCc1ccccc1)Nc1ccc(Nc2ccccc2)cc1	tim10-1 inh 52.0 | tim10-1 conf 34.1
COc1ccccc1C(=O)Nc1ccccc1SC(=O)c1ccccc1OC	tim10-1 inh 42.5 | tim10-1 conf 36.9
O=C(Nc1ccc(Br)cc1)c1ccc(F)c(S(=O)(=O)N2CCN(c3ccccn3)CC2)c1	none
CCC/C(=N\NC(=O)C1CCCC1)c1ccccc1	none
O=Cc1c(Cl)nc2ccccn12	none
COc1cccc(-c2nn(-c3ccccc3)cc2C(=O)Nc2nccs2)c1	none
COc1ccc(-c2cc3cc4c(cc3cn2)OCO4)cc1	none
Nc1cc(Cl)ccc1Oc1ccc2ccccc2c1	tim10-1 inh 60.6 | tim10-1 conf 57.0
Cc1ccc2c(c1)COc1c3ccc(C(=O)O)cc3nn1-2	none
CN(C)c1nc(NCc2ccccc2)nc(N/N=C/c2ccc3c(c2)OCO3)n1	tim10-1 inh 41 | tim10-1 conf inactive
c1ccc(-c2cc(-c3nnco3)c3ccccc3n2)nc1	tim10-1 inh 40 | tim10-1 conf inactive
N/C(=N\OC(=O)c1cccc(Br)c1)c1ccc([N+](=O)[O-])cc1	none
CN(Cc1ccccc1)S(=O)(=O)c1ccc2c(c1)OCCO2	tim10-1 inh 41.7 | tim10-1 conf inactive
Cc1ccc(NC(=O)COC(=O)c2ccccc2Nc2ccccc2)cc1	none
O=C(O)CN(Cc1ccccc1)S(=O)(=O)c1ccc2c(c1)OCCO2	none
Cc1ccc(-n2c(CNc3ccc(C)c(Cl)c3)n[nH]c2=S)cc1	tim10-1 inh 41 | tim10-1 conf inactive
S=C(NCc1ccc2[nH]c3c(c2c1)CCCC3)Nc1ccccc1Cl	none
COc1ccc(OC)c(-c2csc(NC(=O)Cc3cccs3)n2)c1	none
O=c1[nH]c(N/N=C\c2ccc3c(c2)OCO3)nc2ccccc12	tim10-1 inh 40 | tim10-1 conf inactive
C=CCOC(=O)C(C#N)c1nc2ccccc2nc1N1CCCC1 (stereo unspecified)	tim10-1 inh 41 | tim10-1 conf inactive
O=C(O)C1CCN(Cc2cccnc2)CC1	none
O=C(Nc1ccc(N2CCCCC2)cc1)c1ccccn1	tim10-1 inh 41 | tim10-1 conf 31
Cc1ccc(C(=O)N2CCN(c3ccc(NC(=O)c4ccc(Br)o4)cc3)CC2)cc1	tim10-1 inh 52 | tim10-1 conf 31
COc1cc(/C=N/NC(=O)c2ccc(F)cc2)ccc1OC(=O)c1ccco1	none
OCC1(Cc2ccccc2)CCN(Cc2cnc(-c3ccc(Cl)cc3)nc2)CC1	tim10-1 inh 47.3 | tim10-1 conf inactive
O=C(c1ccc2nc(N3CCCCC3)sc2c1)N1CCN(c2ccccn2)CC1	tim10-1 inh 51 | tim10-1 conf 35
